{"source": "PubChem BioAssay (NCI)", "note": "About 79,000 compounds went through this panel and 15% of them were active in at least one assay; those are over-represented in the sample as a whole. Values without a mark were called inactive. The source made the active and inactive calls. No stated cut-off is given here; in the data, active means growth inhibition above about 70%; inactive means the rest.", "data": [{"assay": "NCI Yeast Anticancer Drug Screen. Data for the cln2 rad14 strain (AID 165);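 further: 0% = growth equal to vehicle treated cultures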", "details": "S. cerevisiae cln2 rad14 strain, at 50.0 µM (retest, dose inferred, filed as 5.0), active compounds read high", "summary_of_the_method": "(§1)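 Growth of compound-exposed yeast (cln2 rad14 genotype) measured and expressed as inhibition relative to vehicle.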", "values": [{"smiles": "C1=NC2c3ccccc3Cc3cccc1c32", "note": "(stereo not drawn)", "growth inhibition": "96% (active)"}, {"smiles": "COc1ccc2c(c1)CN([C@@H](C)[C@H]1CC[C@H]3[C@@H]4CC[C@H]5C[C@@H](O)CC[C@]5(C)[C@H]4CC[C@]13C)CO2", "growth inhibition": "99% (active)"}, {"smiles": "Cc1c(N)nc(C(CC(N)=O)NCC(N)C(N)=O)nc1C(=O)NC(C(=O)NC(C)C(O)C(C)C(=O)NC(C(=O)NCCc1nc(-c2nc(C(=O)NCCCNCCCc3ccccn3)cs2)cs1)C(C)O)C(OC1OC(CO)C(O)C(O)C1OC1OC(CO)C(O)C(OC(N)=O)C1O)c1cnc[nH]1", "note": "(stereo not drawn)", "growth inhibition": "98% (active)"}, {"smiles": "COc1cc2c(cc1O)-c1c(cnn1-c1ccccc1)CCC2", "growth inhibition": "88% (active)"}, {"smiles": "CN(C)CC(CN(C)C)C(=O)c1ccc(Oc2ccc(Cl)cc2)cc1", "growth inhibition": "98% (active)"}, {"smiles": "N#CCCN(CCC#N)Cc1c(O)c(O)c(CN(CCC#N)CCC#N)c2ccccc12", "growth inhibition": "-7%"}, {"smiles": "Cc1cc2c(c([N+](=O)[O-])c1C)C(=O)C(Br)=C(N)C2=O", "growth inhibition": "98% (active)"}, {"smiles": "O=C(O)CSC(=S)N1CCCC1", "growth inhibition": "2%"}, {"smiles": "CNC1=C2NC(=O)/C(C)=C\\C=C\\C(C)C(O)C(C)C(O)C(C)C(OC(C)=O)C(C)C(OC)/C=C/OC3(C)Oc4c(C)c(O)c(c(c4C3=O)C1=O)C2=O", "note": "(stereo not drawn)", "growth inhibition": "59%"}, {"smiles": "O=c1c(Cl)nsnc1Cl", "growth inhibition": "100% (active)"}, {"smiles": "CC(NC(=O)OCc1ccccc1)C(=O)NNc1ccccc1Cl", "note": "(stereo not drawn)", "growth inhibition": "68%"}, {"smiles": "O=C(OCc1ccccc1CN1CCOCC1)c1cccc(Br)c1", "growth inhibition": "-3%"}, {"smiles": "OC(COc1ccc(Cl)cc1)COc1ccc(Cl)cc1", "growth inhibition": "86% (active)"}, {"smiles": "Cc1c(-c2ccc(C(=N)N)cc2)oc(-c2ccc(C(=N)N)cc2)c1C", "growth inhibition": "96% (active)"}, {"smiles": "COC(=O)[C@@]12OC[C@]34[C@H]([C@@H](O)[C@@H]1O)[C@@]1(C)CC(=O)C(O)=C(C)[C@@H]1C[C@H]3OC(=O)[C@H](OC(=O)C(Cc1ccccc1)NC(=O)OC(C)(C)C)[C@@H]24", "note": "(stereo partly drawn)", "growth inhibition": "78% (active)"}, {"smiles": "CCCCCCCCCCCCCCCC(=O)NCC[N+](C)(CC)CC", "growth inhibition": "-15%"}, {"smiles": "Oc1ccc(CCCCCc2ccc(O)cc2)cc1", "growth inhibition": "99% (active)"}, {"smiles": "NN(Cc1ccccc1)c1ccccc1", "growth inhibition": "99% (active)"}, {"smiles": "CCOC(=O)c1[nH]cc(C)c1-c1ccc2c(-c3ccccc3)nc3ccccc3n12", "growth inhibition": "81% (active)"}, {"smiles": "COC(=O)c1cn(NS(=O)(=O)c2ccc(OC)cc2)cc1C(=O)OC", "growth inhibition": "0%"}, {"smiles": "CN(C)c1cc2c(cc1[N+](=O)[O-])-c1ccccc1C2O", "note": "(stereo not drawn)", "growth inhibition": "34%"}, {"smiles": "CN(C)CCOc1cc2c(c3ccccc13)-c1ccccc1C2O", "note": "(stereo not drawn)", "growth inhibition": "31%"}, {"smiles": "BrC(Br)([P+](c1ccccc1)(c1ccccc1)c1ccccc1)[P+](c1ccccc1)(c1ccccc1)c1ccccc1", "growth inhibition": "24%"}, {"smiles": "CCOCCNc1ncnc2c1cnn2C", "growth inhibition": "-1%"}, {"smiles": "C[C@H](CCC1=NCCN1)[C@H]1CC[C@H]2[C@@H]3CC[C@@H]4C[C@H](O)CC[C@]4(C)[C@H]3C[C@H](O)[C@]12C", "growth inhibition": "99% (active)"}, {"smiles": "CCOC(=O)C1=C(c2ccccc2)N(C)c2ccccc2S1", "growth inhibition": "-7%"}, {"smiles": "C(=P(c1ccccc1)(c1ccccc1)c1ccccc1)[P+](c1ccccc1)(c1ccccc1)c1ccccc1.[Br][Cu][Br]", "growth inhibition": "99% (active)"}, {"smiles": "COc1ccc(N(C)Sc2ccccc2)cc1", "growth inhibition": "63%"}, {"smiles": "COc1ccc(Cc2c(-c3ccc(C)cc3)n[nH]c(=O)c2C2C(=O)N(c3ccccc3)N=C2c2ccccc2)cc1", "note": "(stereo not drawn)", "growth inhibition": "97% (active)"}, {"smiles": "N#CSC#CCCC#CSC#N", "growth inhibition": "99% (active)"}, {"smiles": "c1ccc2c(c1)OCC(CNCCNCC1COc3ccccc3O1)O2", "note": "(stereo not drawn)", "growth inhibition": "63%"}, {"smiles": "CC(C)(C)OC(=O)N[C@H]1CC2(C=C(Cl)C(=O)C(Cl)=C2)OC1=O", "growth inhibition": "31%"}, {"smiles": "c1ccc([P+](c2ccccc2)(c2ccccc2)C2CCCC2)cc1", "growth inhibition": "-1%"}, {"smiles": "COc1ccc2nc(-c3ccc(Cl)cc3)[nH]c2c1", "growth inhibition": "47%"}, {"smiles": "CC[C@H](CC[C@@H](C)C1CC[C@H]2[C@@H]3CCC4=CC(=O)CC[C@]4(C)[C@H]3CC[C@]12C)C(C)C", "note": "(stereo partly drawn)", "growth inhibition": "28%"}, {"smiles": "CCOC(=O)N/N=C/c1ccc(N(C)CCC#N)cc1", "growth inhibition": "17%"}, {"smiles": "CC(Br)C(=O)c1ccc2cc(Cl)c3ccccc3c2c1", "note": "(stereo not drawn)", "growth inhibition": "99% (active)"}, {"smiles": "Cc1ccc(-n2cc(-c3ccc(Cl)cc3)c3c(NN)ncnc32)cc1", "growth inhibition": "37%"}, {"smiles": "O=C1c2ccccc2C(=O)c2c1ccc(C(=O)O)c2-c1ccc2ccccc2c1", "growth inhibition": "96% (active)"}]}, {"assay": "NCI Yeast Anticancer Drug Screen. Data for the cln2 rad14 strain (AID 165)", "details": "S. cerevisiae cln2 rad14 strain, at 50.0 µM, active compounds read high", "summary_of_the_method": "as §1", "values": [{"smiles": "C1=NC2c3ccccc3Cc3cccc1c32", "note": "(stereo not drawn)", "growth inhibition": "93.6% (active)"}, {"smiles": "COc1ccc2c(c1)CN([C@@H](C)[C@H]1CC[C@H]3[C@@H]4CC[C@H]5C[C@@H](O)CC[C@]5(C)[C@H]4CC[C@]13C)CO2", "growth inhibition": "98.2% (active)"}, {"smiles": "Cc1c(N)nc(C(CC(N)=O)NCC(N)C(N)=O)nc1C(=O)NC(C(=O)NC(C)C(O)C(C)C(=O)NC(C(=O)NCCc1nc(-c2nc(C(=O)NCCCNCCCc3ccccn3)cs2)cs1)C(C)O)C(OC1OC(CO)C(O)C(O)C1OC1OC(CO)C(O)C(OC(N)=O)C1O)c1cnc[nH]1", "note": "(stereo not drawn)", "growth inhibition": "90.3% (active)"}, {"smiles": "COc1cc2c(cc1O)-c1c(cnn1-c1ccccc1)CCC2", "growth inhibition": "55%"}, {"smiles": "CN(C)CC(CN(C)C)C(=O)c1ccc(Oc2ccc(Cl)cc2)cc1", "growth inhibition": "5.15%"}, {"smiles": "N#CCCN(CCC#N)Cc1c(O)c(O)c(CN(CCC#N)CCC#N)c2ccccc12", "growth inhibition": "46.2%"}, {"smiles": "Cc1cc2c(c([N+](=O)[O-])c1C)C(=O)C(Br)=C(N)C2=O", "growth inhibition": "98.3% (active)"}, {"smiles": "O=C(O)CSC(=S)N1CCCC1", "growth inhibition": "-40.7%"}, {"smiles": "CNC1=C2NC(=O)/C(C)=C\\C=C\\C(C)C(O)C(C)C(O)C(C)C(OC(C)=O)C(C)C(OC)/C=C/OC3(C)Oc4c(C)c(O)c(c(c4C3=O)C1=O)C2=O", "note": "(stereo not drawn)", "growth inhibition": "49%"}, {"smiles": "O=c1c(Cl)nsnc1Cl", "growth inhibition": "98% (active)"}, {"smiles": "CC(NC(=O)OCc1ccccc1)C(=O)NNc1ccccc1Cl", "note": "(stereo not drawn)", "growth inhibition": "98.2% (active)"}, {"smiles": "O=C(OCc1ccccc1CN1CCOCC1)c1cccc(Br)c1", "growth inhibition": "-4.15%"}, {"smiles": "OC(COc1ccc(Cl)cc1)COc1ccc(Cl)cc1", "growth inhibition": "99% (active)"}, {"smiles": "Cc1c(-c2ccc(C(=N)N)cc2)oc(-c2ccc(C(=N)N)cc2)c1C", "growth inhibition": "89% (active)"}, {"smiles": "COC(=O)[C@@]12OC[C@]34[C@H]([C@@H](O)[C@@H]1O)[C@@]1(C)CC(=O)C(O)=C(C)[C@@H]1C[C@H]3OC(=O)[C@H](OC(=O)C(Cc1ccccc1)NC(=O)OC(C)(C)C)[C@@H]24", "note": "(stereo partly drawn)", "growth inhibition": "85.9% (active)"}, {"smiles": "CCCCCCCCCCCCCCCC(=O)NCC[N+](C)(CC)CC", "growth inhibition": "17.9%"}, {"smiles": "Oc1ccc(CCCCCc2ccc(O)cc2)cc1", "growth inhibition": "99.2% (active)"}, {"smiles": "NN(Cc1ccccc1)c1ccccc1", "growth inhibition": "90% (active)"}, {"smiles": "CCOC(=O)c1[nH]cc(C)c1-c1ccc2c(-c3ccccc3)nc3ccccc3n12", "growth inhibition": "38.8%"}, {"smiles": "COC(=O)c1cn(NS(=O)(=O)c2ccc(OC)cc2)cc1C(=O)OC", "growth inhibition": "33.9%"}, {"smiles": "CN(C)c1cc2c(cc1[N+](=O)[O-])-c1ccccc1C2O", "note": "(stereo not drawn)", "growth inhibition": "41.4%"}, {"smiles": "CN(C)CCOc1cc2c(c3ccccc13)-c1ccccc1C2O", "note": "(stereo not drawn)", "growth inhibition": "38.1%"}, {"smiles": "BrC(Br)([P+](c1ccccc1)(c1ccccc1)c1ccccc1)[P+](c1ccccc1)(c1ccccc1)c1ccccc1", "growth inhibition": "35.4%"}, {"smiles": "CCOCCNc1ncnc2c1cnn2C", "growth inhibition": "-0.35%"}, {"smiles": "C[C@H](CCC1=NCCN1)[C@H]1CC[C@H]2[C@@H]3CC[C@@H]4C[C@H](O)CC[C@]4(C)[C@H]3C[C@H](O)[C@]12C", "growth inhibition": "87.8% (active)"}, {"smiles": "CCOC(=O)C1=C(c2ccccc2)N(C)c2ccccc2S1", "growth inhibition": "-0.8%"}, {"smiles": "C(=P(c1ccccc1)(c1ccccc1)c1ccccc1)[P+](c1ccccc1)(c1ccccc1)c1ccccc1.[Br][Cu][Br]", "growth inhibition": "98% (active)"}, {"smiles": "COc1ccc(N(C)Sc2ccccc2)cc1", "growth inhibition": "35.6%"}, {"smiles": "COc1ccc(Cc2c(-c3ccc(C)cc3)n[nH]c(=O)c2C2C(=O)N(c3ccccc3)N=C2c2ccccc2)cc1", "note": "(stereo not drawn)", "growth inhibition": "96% (active)"}, {"smiles": "N#CSC#CCCC#CSC#N", "growth inhibition": "92.9% (active)"}, {"smiles": "c1ccc2c(c1)OCC(CNCCNCC1COc3ccccc3O1)O2", "note": "(stereo not drawn)", "growth inhibition": "87% (active)"}, {"smiles": "CC(C)(C)OC(=O)N[C@H]1CC2(C=C(Cl)C(=O)C(Cl)=C2)OC1=O", "growth inhibition": "69.2%"}, {"smiles": "c1ccc([P+](c2ccccc2)(c2ccccc2)C2CCCC2)cc1", "growth inhibition": "98.3% (active)"}, {"smiles": "COc1ccc2nc(-c3ccc(Cl)cc3)[nH]c2c1", "growth inhibition": "-4%"}, {"smiles": "CC[C@H](CC[C@@H](C)C1CC[C@H]2[C@@H]3CCC4=CC(=O)CC[C@]4(C)[C@H]3CC[C@]12C)C(C)C", "note": "(stereo partly drawn)", "growth inhibition": "63.3%"}, {"smiles": "CCOC(=O)N/N=C/c1ccc(N(C)CCC#N)cc1", "growth inhibition": "5.5%"}, {"smiles": "CC(Br)C(=O)c1ccc2cc(Cl)c3ccccc3c2c1", "note": "(stereo not drawn)", "growth inhibition": "-16.8%"}, {"smiles": "Cc1ccc(-n2cc(-c3ccc(Cl)cc3)c3c(NN)ncnc32)cc1", "growth inhibition": "90.3% (active)"}, {"smiles": "O=C1c2ccccc2C(=O)c2c1ccc(C(=O)O)c2-c1ccc2ccccc2c1", "growth inhibition": "97.3% (active)"}]}]}
